Data published in the supplement of paper PMC12645437, “Orthogonal IMiD-Degron Pairs Induce Selective Protein Degradation in Cells” (ACS Chemical Biology, 2025).
The full ranking holds about 8,300 sequences; the median of “log2 fold change of degron read counts, EGFP-low vs EGFP+ sorted cells (limma voom), compound-induced degradation” is about -1.1, and the highest 2% start at about 3.2. The sample as a whole holds a higher share of the highest values than the screen did.

T1: CRBN, Q96SW2
T1 chain: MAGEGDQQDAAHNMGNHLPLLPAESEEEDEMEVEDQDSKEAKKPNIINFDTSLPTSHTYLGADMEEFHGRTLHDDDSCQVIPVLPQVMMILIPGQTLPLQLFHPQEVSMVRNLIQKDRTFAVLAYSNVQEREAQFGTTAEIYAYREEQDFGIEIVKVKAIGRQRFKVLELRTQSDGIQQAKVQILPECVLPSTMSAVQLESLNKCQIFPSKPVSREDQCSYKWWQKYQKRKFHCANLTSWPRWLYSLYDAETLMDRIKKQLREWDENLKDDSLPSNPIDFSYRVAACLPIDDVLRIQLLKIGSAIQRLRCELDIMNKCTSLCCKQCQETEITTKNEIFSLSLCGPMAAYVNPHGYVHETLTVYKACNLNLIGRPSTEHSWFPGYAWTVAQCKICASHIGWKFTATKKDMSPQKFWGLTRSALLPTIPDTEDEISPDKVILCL


Target: T1, CRBN, Q96SW2
Assay: log2 fold change of degron read counts, EGFP-low vs EGFP+ sorted cells (limma voom), compound-induced degradation; higher = more compound-induced degradation of the degron-EGFP fusion; degrons are variants of IKZF1/3 zinc finger 2; compound dose not given here
Conditions: Jurkat, 18 h
[1] = compound: compound 19 (5-tert-butyl-thalidomide)
[2] = compound: compound 22 (5-morpholino-thalidomide)
[3] = compound: compound 33 (diphenyl IMiD analogue)
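Also: pooled lentiviral library of zinc finger degron-EGFP fusions in mCherry-positive Jurkat cells, FACS-sorted after compound exposure, with degron abundance counted by next-generation sequencing.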

Sequence	log2 fold change of degron read counts [1]	log2 fold change of degron read counts [2]	log2 fold change of degron read counts [3]	log2 fold change of degron read counts (compound: thalidomide)
FICEICGRAFTQKGNLLRHIKL [46F_47I_49E_50I_52G_53R_54A_55F_67L_, Q9UKT9]	-2.83	-1.59	-1.38	-0.306
FNCPVCGAHFTQKGNLLRHIKL [46F_47N_49P_50V_52G_53A_54H_55F_67L_, Q9UKT9]	2.14	0.242	0.245	0.138
FRCEQCGAMFTQKGNLLRHIKL [46F_47R_49E_50Q_52G_53A_54M_55F_67L_, Q9UKT9]	-2.73	-3.44	-1.59	-1.56
FNCDQCGAAFTQKGNLLRHIKL [46F_47N_49D_50Q_52G_53A_54A_55F_67L_, Q9UKT9]	-1.89	-2.81	-2.8	-2.92
LHCEICGFHCTQKGNLLRHIKL [46L_47H_49E_50I_52G_53F_54H_55C_67L_, Q9UKT9]	1.32	1.17	1.52	1.23
LCCNQCGFECTQKGNLLRHIKL [46L_47C_49N_50Q_52G_53F_54E_55C_67L_, Q9UKT9]	-2.68	-2.78	-2.7	-2.45
FMCDVCGAAFTQKGNLLRHIKL [46F_47M_49D_50V_52G_53A_54A_55F_67L_, Q9UKT9]	-0.0468	1.05	2.19	-0.154
FCCEVCGADFTQKGNLLRHIKL [46F_47C_49E_50V_52G_53A_54D_55F_67L_, Q9UKT9]	-0.0408	-0.873	0.0623	-0.497
LQCNQCGFCCTQKGNLLRHIKL [46L_47Q_49N_50Q_52G_53F_54C_55C_67L_, Q9UKT9]	-2.28	-2.29	-2.54	-1.12
FKCNQCGHRFTQKGNLLRHIKL [46F_47K_49N_50Q_52G_53H_54R_55F_67L_, Q9UKT9]	-2.45	-2.52	-2.56	-2.52
FDCPVCGAKFTQKGNLLRHIKL [46F_47D_49P_50V_52G_53A_54K_55F_67L_, Q9UKT9]	1.65	0.129	-0.726	1.92
FACPVCGAKFTQKGNLLRHIKL [46F_47A_49P_50V_52G_53A_54K_55F_67L_, Q9UKT9]	3.4	1.28	-1.29	0.727
FFCPVCGAKFTQKGNLLRHIKL [46F_47F_49P_50V_52G_53A_54K_55F_67L_, Q9UKT9]	2.79	2.64	0.946	0.56
FVCPVCGAKFTQKGNLLRHIKL [46F_47V_49P_50V_52G_53A_54K_55F_67L_, Q9UKT9]	-0.585	1.91	-0.53	2.09
FECPVCGAKFTQKGNLLRHIKL [46F_47E_49P_50V_52G_53A_54K_55F_67L_, Q9UKT9]	-0.0658	-1.21	-0.306	2.62
FWCPVCGAKFTQKGNLLRHIKL [46F_47W_49P_50V_52G_53A_54K_55F_67L_, Q9UKT9]	2.74	3.29	0.923	0.809
FKCPVCGAKFTQKGNLLRHIKL [46F_47K_49P_50V_52G_53A_54K_55F_67L_, Q9UKT9]	-1.68	-2.82	-3.08	-1.18
FHCPVCGAKFTQKGNLLRHIKL [46F_47H_49P_50V_52G_53A_54K_55F_67L_, Q9UKT9]	2.35	1.96	0.171	0.556
FMCPVCGAKFTQKGNLLRHIKL [46F_47M_49P_50V_52G_53A_54K_55F_67L_, Q9UKT9]	-0.124	-0.0797	0.661	0.797
FQCPVCGAKFTQKGNLLRHIKL [46F_47Q_49P_50V_52G_53A_54K_55F_67L_, Q9UKT9]	0.186	2.88	0.361	3.96
FGCPVCGAKFTQKGNLLRHIKL [46F_47G_49P_50V_52G_53A_54K_55F_67L_, Q9UKT9]	3.82	1.67	-0.46	1.12
FNCPVCGAKFTQKGNLLRHIKL [46F_47N_49P_50V_52G_53A_54K_55F_67L_, Q9UKT9]	1.67	0.844	-1.26	0.347
FGCPICGRKFTQKGNLLRHIKL [46F_47G_49P_50I_52G_53R_54K_55F_67L_, Q9UKT9]	3.06	0.59	-1.32	-0.606
FRCNQCGRVFTQKGNLLRHIKL [46F_47R_49N_50Q_52G_53R_54V_55F_67L_, Q9UKT9]	-2.28	-2.49	-2.54	-1.61
FQCPICGRLFTQKGNLLRHIKL [46F_47Q_49P_50I_52G_53R_54L_55F_67L_, Q9UKT9]	-1.51	-0.0572	0.785	2.29
FVCEICGAFFTQKGNLLRHIKL [46F_47V_49E_50I_52G_53A_54F_55F_67L_, Q9UKT9]	-0.344	-0.0422	1.09	1.08
FICDVCGALFTQKGNLLRHIKL [46F_47I_49D_50V_52G_53A_54L_55F_67L_, Q9UKT9]	-1.82	-0.923	0.0161	-0.806
FCCPQCGATFTQKGNLLRHIKL [46F_47C_49P_50Q_52G_53A_54T_55F_67L_, Q9UKT9]	-1.19	-0.971	1.49	-0.551
